Measurements: the OligoGym collection

What follows are sequences tested against GPKOW (assay: pooled miR-30 sensor sort-seq; sequence = guide strand). Settings: shRNA.
Further: reference of the scale not given here.

Sequence | sensor-assay potency score (higher = more potent)
TTCTCTTGCTCCTCATCTGGTC | -0.383
TTCTTGTCAAACTCCTGCTGGG | -0.621
TAGGACATCTTCAATTATCATC | -1.06
TCACTAACAGTCACCACCCGGC | -0.433
TACATGTTGTCCACAAACCGCA | -0.382
TTCAATTATCATCTTGGTGTTG | -0.529
TAAATTTTGGTAAATATTGGGT | -0.472
TACAGAACTGGTACCAGCCTGG | -0.224
TCAATTATCATCTTGGTGTTGT | 0.378
TTCTCTTGGCAGTTGCACCAAA | -0.529
TTCACTACTTGATTGAAGGTGC | 0.973
TCTTCAATTATCATCTTGGTGT | -0.0614

The sequences below were run against GPR109B in the same assay as above. Settings: shRNA.

Sequence | sensor-assay potency score (higher = more potent)
TAGTAGTCCATCACGAACGGCA | -0.532
TGGCAATGAAGTCATCTCGGAA | -1.54
AAACATGAAGAGCACCAGCCGG | -1.47
ATAGTAGTCCATCACGAACGGC | -1.03
TTGGCAATGAAGTCATCTCGGA | -0.164
TTGGAATGGTTATTTGAGGTTG | -0.497
TGCAGTGCCATTCTGGATCAGC | -0.994
ATTCTGGATCAGCAACTTCTTC | -1.51
TCACCTGTTATCTTCCTCTGGA | -0.218
TAGAAAGTCAGCTACTGCCAGG | -1.14
TAGGCCAACAGTGATGCCCCAC | -0.395
AACATGAAGAGCACCAGCCGGC | -0.505

These sequences were tested against GPR123 in the same assay as above. Settings: shRNA.

Sequence | sensor-assay potency score (higher = more potent)
TTTTCCAGGGTCCCGTTCGGAT | -1.35
TCGTTCTGCAGCACGGAGGCGC | -0.763
TCGCAGTGCATCTTGGCGCAGC | -1.13
TTCTTGGTCACCTGCTTGTAGA | -1.61
TAATTCCTGATGTTCGTGGCAG | -0.373
TGTGTGCGCAGCTCGTACCTGC | -0.983
TTCTGCAGCACGGAGGCGCCGG | -0.928
AACAGGAACAGCGTGAAGGCGG | -0.39
TAGCAATTTACCCTTGGGCAGC | -1.23
TGTAGAATAGTGCAGCACGATG | -1.66
TTCTAGCAATTTACCCTTGGGC | -1.05
TGCATCTTGGCGCAGCACGGGG | -1.59

These sequences were tested against GPR137 in the same assay as above. Settings: shRNA.

Sequence | sensor-assay potency score (higher = more potent)
TCAGACACATTGTACCAGCCGT | -0.426
TCATTCACCAGGTCCGCCTGGT | 0.279
AAGAACTGCAGGCAGACGGGGC | -0.842
